Measured values taken from PubChem BioAssay AID371 (SRMLSC, 2006).
Among all 3,300 compounds or so, about 280 (8.5%) were called active.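 How the source made its calls: active means mean growth inhibition over the two runs of 50% or more; inactive means mean growth inhibition under 50%.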 Many of the other results were omitted from the sample, so actives are more common in it than they were.

Test: A549 NSCLC cell proliferation inhibitors – ATP luminescence, human non-small cell lung line, primary screen (AID 371);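 further: compound exposure lasted 72 h before the ATP read; 0% = untreated cell signal and 100% = no luminescence left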
Settings: at 10 µM, active compounds read high

SMILES	growth inhibition
COCCOC(=O)C1=C(N)Oc2c(c(=O)oc3ccccc23)[C@@]12C(=O)Nc1ccccc12	-4.66% (inactive)
COc1ccc(Cn2c(O)c(C=NCCCn3ccnc3)c(=O)[nH]c2=O)cc1	-7.41% (inactive)
O=C(O)CCCc1ccc(N(CCCl)CCCl)cc1	50.8% (active)
CCOc1ccc(-n2c(O)c(C=Nc3ccc(N(CC)CC)cc3)c(=O)[nH]c2=O)cc1	9.98% (inactive)
O=P(c1ccccc1)(c1ccccc1)N1CCCCC1	8.66% (inactive)
C=CCn1c(O)c(C=NCCN(C)C)c(=O)[nH]c1=O	2.68% (inactive)
CC(C)[C@@]1(NC(=O)[C@@H]2C=C3c4cccc5[nH]cc(c45)C[C@H]3N(C)C2)O[C@@]2(O)[C@@H]3CCCN3C(=O)[C@H](Cc3ccccc3)N2C1=O	35.2% (inactive)
CCCC12CN3CN(C1)CC(CCC)(C3)C2O (stereo not given)	-0.83% (inactive)
CCCCCCn1c(O)c(C=NCCN2CCCCC2)c(=O)[nH]c1=O	-5.08% (inactive)
COc1ccc2[nH]cc(CCN(C)C)c2c1	1.86% (inactive)
CN(C)CCOC(=O)c1cn(Cc2ccccc2)c2ccccc12	61.2% (active)
O=C(c1ccco1)C12CN3CN(CN(C3)C1)C2	-3.02% (inactive)
O=c1[nH]c(=O)n(C2CCCCC2)c(O)c1C=NCCCn1ccnc1	3.81% (inactive)
O=C1C2CCN(CC2)[C@@H]1Cc1ccc2ccccc2c1O	7.73% (inactive)
O=c1[nH]c(=O)n(Cc2ccco2)c(O)c1C=NCCN1CCOCC1	0.93% (inactive)
Cn1c(O)c(C=NCCCNC2CCCCC2)c(=O)n(C)c1=O	0.52% (inactive)
COc1ccc(C(=O)CN2CCOCC2)cc1F	16% (inactive)
COCC(C)OC(=O)c1c(N)n(Cc2ccco2)c2nc3ccccc3nc12 (stereo not given)	14% (inactive)
Clc1ccc(CSC(Cn2ccnc2)c2ccc(Cl)cc2Cl)cc1 (stereo not given)	93.2% (active)
CC(C)OC(=O)c1c(N)n(Cc2ccco2)c2nc3ccccc3nc12	18.6% (inactive)
Cn1c(O)c(C(=O)c2ccccc2Cl)c(=O)n(C)c1=O	2.11% (inactive)
Cc1ccc2c(c1)[C@@H]1CN(C)CC[C@@H]1N2C(=O)Nc1cccc(C(F)(F)F)c1	83% (active)
CCOc1ccccc1-n1c(O)c(C=Nc2c(C)n(C)n(-c3ccccc3)c2=O)c(=O)[nH]c1=O	0.12% (inactive)
CCCCOCCCn1c(N)c(C(=O)OC(C)COC)c2nc3ccccc3nc21 (stereo not given)	36.6% (inactive)

SMILES	growth inhibition
CCCCSP1(=S)NCCCN1	2.57% (inactive)
O=C(COc1ccc2ccccc2c1)N1CCN(C2CCN(Cc3ccccc3)CC2)CC1	36.9% (inactive)
CN1CCc2nc(SCC(=O)OC(C)(C)C)c(C#N)cc2C1	25.1% (inactive)
CCN(CC)CCN=Cc1c(O)n(CCc2ccccc2)c(=O)[nH]c1=O	2.4% (inactive)
CC(C)(C)OC(=O)c1c(N)n(Cc2ccco2)c2nc3ccccc3nc12	56.9% (active)
OC1(c2ccc(F)cc2)CCNC1 (stereo not given)	-3.04% (inactive)
O=c1[nH]c(=O)n(CCc2ccccc2)c(O)c1C=NCCN1CCNCC1	-7.13% (inactive)
CCOC(C(=O)OCC(O)CN(CC)CC)(c1ccccc1)c1ccccc1 (stereo not given)	15.7% (inactive)
CCCCCCn1c(O)c(C=Nc2c(C)n(C)n(-c3ccccc3)c2=O)c(=O)[nH]c1=O	6.23% (inactive)
CCN(CC)CCCNC(=O)c1c(O)c2ccccc2n(Cc2ccccc2)c1=O	91.6% (active)
CNCCc1nc(N)n[nH]1	1.61% (inactive)
C[C@H]1CCC/C=C/C2C[C@H](O)CC2[C@H](O)/C=C/C(=O)O1 (stereo not given in full)	76% (active)
CC(=NCCO)c1c(O)n(C)c(=O)n(C)c1=O	-4.52% (inactive)
CC(C)[C@H]1C(=O)N2CCC[C@H]2[C@]2(O)O[C@](NC(=O)[C@@H]3C=C4c5cccc6[nH]cc(c56)C[C@H]4N(C)C3)(C(C)C)C(=O)N12	37.3% (inactive)
CCCCC1(CN2CCCC2=O)C(=O)NC(=O)NC1=O	3.02% (inactive)
CCOC(=O)c1cc(C)n(CCc2cnc[nH]2)c1C	9.02% (inactive)
c1ccc2c(c1)[nH]c1cnccc12	-5.8% (inactive)
COc1cc2[nH]c(=O)n(-c3cccc(Cl)c3)c(=O)c2cc1OC	3.67% (inactive)
OCCOCC#CCN1CCOCC1	0.81% (inactive)
CC(=O)C1(c2ccccc2)CCNCC1	2.01% (inactive)
Nc1c(C(=O)NCc2ccco2)c2nc3ccccc3nc2n1Cc1ccc(F)cc1	86.7% (active)
CCCCCCn1c(O)c(C(C)=NC)c(=O)[nH]c1=O	8.94% (inactive)
CC1(C)NCCN2C(=O)CSC21 (stereo not given)	-1.76% (inactive)
Clc1ccc(COC(Cn2ccnc2)c2ccc(Cl)cc2Cl)c(Cl)c1 (stereo not given)	92.5% (active)

SMILES	growth inhibition
CCCN(CC#CCO)CCC	0.1% (inactive)
CC(=O)OC1(c2ccc(C)cc2)CN2CCC1c1ccccc12 (stereo not given)	6.24% (inactive)
O=C(CCCN1CCC2(CC1)C(=O)NCN2c1ccccc1)c1ccc(F)cc1	54.1% (active)
COc1cccc(-n2c(C)nc3ccccc3c2=O)c1	9.28% (inactive)
Cc1c(N=Cc2c(O)n(Cc3ccco3)c(=O)[nH]c2=O)c(=O)n(-c2ccccc2)n1C	-0.44% (inactive)
Cc1c(N=Cc2c(O)n(CCc3ccc(F)cc3)c(=O)[nH]c2=O)c(=O)n(-c2ccccc2)n1C	12.3% (inactive)
O=c1[nH]c(O)c(C=NC2CCN(Cc3ccccc3)CC2)c(=O)[nH]1	6% (inactive)
CCCCNC(=O)Nc1ccc(C(O)(C(=O)OCC)C(F)(F)F)cc1 (stereo not given)	-3.41% (inactive)
CCOc1ccccc1-n1c(O)c(C=Nc2ccc(N(CC)CC)cc2)c(=O)[nH]c1=O	45.4% (inactive)
CCC(=NCCOc1ccc(Cl)cc1)c1c(O)n(C)c(=O)n(C)c1=O	55.2% (active)
CC1CCC(C(C)C)C(OP(N)(=O)c2ccccc2)C1 (stereo not given)	16.9% (inactive)
CCC(=NCCN1CCCCC1)c1c(O)n(C)c(=O)n(C)c1=O	-4.37% (inactive)
COc1cccc(CN2CCN(C(=O)COc3ccc4ccccc4c3)CC2)c1	33.9% (inactive)
C=CCn1c(O)c(C=Nc2ccc(N(CC)CC)cc2)c(=O)[nH]c1=O	4.7% (inactive)
O=c1[nH]c(=O)n(Cc2ccccc2)c(O)c1C=NCCN1CCOCC1	-6.38% (inactive)
Cc1c(N=Cc2c(O)n(CCc3ccccc3)c(=O)[nH]c2=O)c(=O)n(-c2ccccc2)n1C	79.2% (active)
CCN(CC)c1ccc(N=Cc2c(O)n(-c3ccccc3C)c(=O)[nH]c2=O)cc1	29.6% (inactive)
CN1CCC(OC(=O)C2c3ccccc3Oc3ccccc32)CC1	13% (inactive)
c1ccc(Cn2ccnc2)cc1	8.97% (inactive)
CN1CCc2c(c(N3CCCCC3)nc3n[nH]c(N)c23)C1	0.74% (inactive)
COc1ccc(C2SCC(=O)Nc3c2c(=O)[nH]n3C2CCCCCC2)cc1 (stereo not given)	25.3% (inactive)
CCOCCN1CCC(OC(C)=O)C(C)C1 (stereo not given)	1.45% (inactive)
CCCCSP1(=S)NCCCO1 (stereo not given)	19.6% (inactive)
CCCCNC(=O)Nc1ccc(C(O)(C(=O)OC)C(F)(F)F)cc1 (stereo not given)	-4.53% (inactive)

SMILES	growth inhibition
CC(C)[C@@]1(NC(=O)[C@@H]2C[C@@H]3c4cccc5[nH]cc(c45)C[C@H]3N(C)C2)O[C@@]2(O)[C@@H]3CCCN3C(=O)[C@H](Cc3ccccc3)N2C1=O	85.1% (active)
C[C@@]1(CO)[C@H](O)CC[C@@]2(C)[C@H]1CC[C@H]1C[C@@H]3C[C@@]12CC[C@]3(O)CO	69.6% (active)
CCN(CC)CCCC(C)N=C(c1ccccc1)c1c(O)n(C)c(=O)n(C)c1=O (stereo not given)	7.06% (inactive)
C=CCC1(CN2CCCCCC2=O)C(=O)NC(=O)NC1=O	2.99% (inactive)
CC1CN=C(Nc2ccc(N(C)C)cc2)S1 (stereo not given)	0.47% (inactive)
COCCOC(=O)c1c(N)n(Cc2ccco2)c2nc3ccccc3nc12	12.9% (inactive)
O=c1[nH]c(=O)n(Cc2ccccc2)c(O)c1C=NCCN1CCNCC1	4.69% (inactive)
O=C1c2ccccc2C(=O)N1Cc1nc2ccccc2c(=O)n1-c1cccnc1	-0.22% (inactive)
Cc1c2ccncc2c(C)c2c1[nH]c1ccccc12	95% (active)
Clc1ccc(COC(Cn2ccnc2)c2ccc(Cl)cc2Cl)cc1 (stereo not given)	91.6% (active)
CC1=C(C(=O)OC(C)C)[C@]2(C(=O)N(CC(N)=O)c3ccccc32)C(C#N)=C(N)O1	5.06% (inactive)
O=c1c(C=NCCN2CCNCC2)c(O)n(C2CCCCC2)c(=O)n1C1CCCCC1	82.3% (active)
O=c1[nH]c(=O)n(-c2cccc(Cl)c2)c(O)c1C=NCCN1CCCCC1	4.68% (inactive)
O=C(Nc1ccncc1)c1c(O)c2ccccc2n(Cc2ccccc2)c1=O	68.1% (active)
CCCCOCCCn1c(N)c(C(=O)OCCOC)c2nc3ccccc3nc21	23.4% (inactive)
CCCc1nc2ccccc2c(=O)n1-c1ccccc1OC	-0.02% (inactive)
CCOc1ccc(Cc2c(O)[nH]c(=O)[nH]c2=O)cc1	-5.3% (inactive)
C[C@H]1CCCC(=O)CCCCCc2cc(O)cc(O)c2C(=O)O1	52.1% (active)
OC(Cc1ccccc1)(c1ccccc1)C1CN2CCC1CC2 (stereo not given)	34.4% (inactive)
O=c1[nH]c(=O)n(CCc2ccccc2)c(O)c1C=NCCCn1ccnc1	-3.73% (inactive)
OC(c1ccc(F)cc1)C(c1ccccc1)N1CCOCC1 (stereo not given)	7.16% (inactive)
Nc1c(C(=O)NCc2ccco2)c2nc3ccccc3nc2n1CCN1CCCCC1	91.8% (active)
O=c1[nH]c(=O)n(Cc2ccco2)c(O)c1C=NCc1ccc2c(c1)OCO2	18.1% (inactive)
